Assay results taken from the supplement of paper PMC9023506.
Where a name gives a salt, the structure may show the parent alone.

test system: Danio rerio larvae (5 dpf); experiment: habituation to 1-s acoustic pulses, difference vs DMSO (percentage points (treated minus DMSO)); higher = more of the behaviour than the DMSO vehicle control; details: 10 µM; exposure time: 3 h pre-incubation + 3 h imaging
Method: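 5-dpf wild-type zebrafish larvae were imaged in 96-well plates. They were treated with 190 Tocris FDA-approved drugs at 10 µM (1 µl/ml DMSO) for 3 h before and 3 h during imaging at 28.5 °C, 48 larvae per drug. Automated image analysis gave % time moving and optomotor responses. Values are drug group mean minus DMSO vehicle mean (n=844), in percentage points, for 10 behaviours.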

In order of rising “habituation to 1-s acoustic pulses” value:
1. CC(C)C(=O)Nc1ccc([N+](=O)[O-])c(C(F)(F)F)c1 [Flutamide]  -15.5
2. COC(=O)C1=C(C)NC(C)=C(C(=O)OC(C)C)C1c1cccc2nonc12 (stereo not given) [Isradipine]  -13.5
3. CCCN(CCc1cccs1)[C@H]1CCc2c(O)cccc2C1 [Rotigotine hydrochloride]  -12.9
4. CCOC(=O)C1=C(C)NC(C)=C(C(=O)OC)C1c1cccc(Cl)c1Cl (stereo not given) [Felodipine]  -11.1
5. Cc1cccc(CN2CCN(C(c3ccccc3)c3ccc(Cl)cc3)CC2)c1 (stereo not given) [Meclizine dihydrochloride]  -10.1
6. Cc1ccc(-c2cc(C(F)(F)F)nn2-c2ccc(S(N)(=O)=O)cc2)cc1 [Celecoxib]  -9.42
7. CC(C)Nc1cccnc1N1CCN(C(=O)c2cc3cc(NS(C)(=O)=O)ccc3[nH]2)CC1 [Delavirdine mesylate]  -7.61
8. CC/C(=C(\c1ccccc1)c1ccc(OCCN(C)C)cc1)c1ccccc1 [Tamoxifen citrate]  -6.99
9. CC(C)COCC(CN(Cc1ccccc1)c1ccccc1)N1CCCC1 (stereo not given) [Bepridil hydrochloride]  -6.51
10. OCCOCCN1CCN(C2=Nc3ccccc3Sc3ccccc32)CC1 [Quetiapine hemifumarate]  -4.36
11. O=C(O)CCCc1ccccc1 [Sodium 4-Phenylbutyrate]  -4.19
12. CN1CCN2c3ncccc3Cc3ccccc3C2C1 (stereo not given) [Mirtazapine]  -2.79
13. Cc1nc(-c2ccc(OCC(C)C)c(C#N)c2)sc1C(=O)O [Febuxostat]  -2.75
14. CN(C)CCc1c[nH]c2ccc(Cn3cncn3)cc12 [Rizatriptan benzoate]  -2.41
15. CC(=O)O[C@]1(C(C)=O)CC[C@H]2[C@@H]3C=C(C)C4=CC(=O)CC[C@]4(C)[C@H]3CC[C@@]21C [Megestrol Acetate]  -2.13
16. Clc1ccccc1C(c1ccccc1)(c1ccccc1)n1ccnc1 [Clotrimazole]  -1.97
17. COc1ccc(Cl)cc1C(=O)NCCc1ccc(S(=O)(=O)NC(=O)NC2CCCCC2)cc1 [Glibenclamide]  -1.87
18. Nc1nc(F)nc2c1ncn2[C@@H]1O[C@H](CO)[C@@H](O)[C@@H]1O [Fludarabine]  -1.56
19. Nc1cccc2c1CN(C1CCC(=O)NC1=O)C2=O (stereo not given) [Lenalidomide]  -1.09
20. COc1ccc([C@@H]2Sc3ccccc3N(CCN(C)C)C(=O)[C@@H]2OC(C)=O)cc1 [Diltiazem hydrochloride]  -0.578
21. O=C1CCc2cc(OCCCCc3nnnn3C3CCCCC3)ccc2N1 [Cilostazol]  -0.365
22. CC(C)c1nc(CN(C)C(=O)N[C@H](C(=O)N[C@@H](Cc2ccccc2)C[C@H](O)[C@H](Cc2ccccc2)NC(=O)OCc2cncs2)C(C)C)cs1 [Ritonavir]  -0.262
23. CC(C)(C)NC(=O)[C@@H]1C[C@@H]2CCCC[C@@H]2CN1C[C@@H](O)[C@H](Cc1ccccc1)NC(=O)[C@H](CC(N)=O)NC(=O)c1ccc2ccccc2n1 [Saquinavir mesylate]  -0.0249
24. Cc1cc(C2CCCCC2)n(O)c(=O)c1 [Ciclopirox]  0.443
25. Nc1ncn([C@@H]2O[C@H](CO)[C@@H](O)[C@H]2O)c(=O)n1 [5-Azacytidine]  0.737
26. OCCN(CCO)c1nc(N2CCCCC2)c2nc(N(CCO)CCO)nc(N3CCCCC3)c2n1 [Dipyridamole]  0.822
27. CC(CCc1ccc(O)cc1)NCCc1ccc(O)c(O)c1 (stereo not given) [Dobutamine hydrochloride]  1.34
28. Nc1nc2c(ncn2COCCO)c(=O)[nH]1 [Acyclovir]  1.89
29. COc1ccccc1OCCNCC(O)COc1cccc2[nH]c3ccccc3c12 (stereo not given) [Carvedilol]  2.04
30. NS(=O)(=O)c1cc2c(cc1Cl)NC(C1CC3C=CC1C3)NS2(=O)=O (stereo not given) [Cyclothiazide]  2.19
31. C[C@@H]1C[C@H]2[C@@H]3CCC4=CC(=O)C=C[C@]4(C)[C@@]3(F)[C@@H](O)C[C@]2(C)[C@@]1(O)C(=O)CO [Dexamethasone]  2.44
32. CCCCC(=O)N(Cc1ccc(-c2ccccc2-c2nnn[nH]2)cc1)[C@H](C(=O)O)C(C)C [Valsartan]  2.82
33. Cc1ccc(NC(=O)c2ccc(CN3CCN(C)CC3)cc2)cc1Nc1nccc(-c2cccnc2)n1 [Imatinib mesylate]  3.16
34. CCCCCCCCc1ccc(CCC(N)(CO)CO)cc1  3.87
35. CC(C)n1c(/C=C/C(O)CC(O)CC(=O)O)c(-c2ccc(F)cc2)c2ccccc21 (stereo not given) [Fluvastatin sodium]  4.04
36. CNCc1ccc(-c2[nH]c3cc(F)cc4c3c2CCNC4=O)cc1 [Rucaparib camsylate]  4.21
37. CN(CCOc1ccc(NS(C)(=O)=O)cc1)CCc1ccc(NS(C)(=O)=O)cc1 [Dofetilide]  5.42
38. Nc1ncn([C@H]2C[C@H](O)[C@@H](CO)O2)c(=O)n1 [Decitabine]  5.67
39. Cc1ccc(N(CC2=NCCN2)c2cccc(O)c2)cc1 [Phentolamine Mesylate]  5.8
40. CCOc1nc2cccc(C(=O)O)c2n1Cc1ccc(-c2ccccc2-c2noc(=O)[nH]2)cc1 [Azilsartan]  6.99
